What is called inhibition is the drop in the measured response relative to a control, in per cent.

The values that follow come from ChEMBL document CHEMBL1961873, “Compounds: GSK PKIS; Assays: Nanosyn kinase panel” (2012).

The target of assay [1] is T1, Mitogen-activated protein kinase 12 (Homo sapiens) (UniProt P53778).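 Also: values are averaged p38gamma kinase inhibition readings, compounds tested at 1 µM.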
T1 sequence (whole entry): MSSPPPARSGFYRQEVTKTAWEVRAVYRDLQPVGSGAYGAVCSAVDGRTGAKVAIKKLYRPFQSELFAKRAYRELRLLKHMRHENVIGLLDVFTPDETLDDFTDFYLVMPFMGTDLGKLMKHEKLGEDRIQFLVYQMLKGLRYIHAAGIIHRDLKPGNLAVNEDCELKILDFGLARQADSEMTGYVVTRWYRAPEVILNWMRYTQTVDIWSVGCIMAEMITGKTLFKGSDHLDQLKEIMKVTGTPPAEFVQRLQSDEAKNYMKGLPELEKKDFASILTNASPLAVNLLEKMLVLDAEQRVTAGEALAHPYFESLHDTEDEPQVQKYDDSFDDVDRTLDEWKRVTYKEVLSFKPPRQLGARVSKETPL
The conditions noted are these: at 1 µM.

For assay [2], the target named is SRSF protein kinase 1 (Homo sapiens) (UniProt Q96SB4). The conditions noted are these: at 0.1 µM.
Assay [3] has the same target. The conditions noted are these: at 1 µM.
Assay [4] concerns the target Phosphatidylinositol 4,5-bisphosphate 3-kinase catalytic subunit alpha isoform (Homo sapiens) (UniProt P42336). The conditions noted are these: at 0.1 µM.
Assay [5] has the same target. The settings on record: at 1 µM.
The target in assay [6] is T2, Phosphatidylinositol 4,5-bisphosphate 3-kinase catalytic subunit delta isoform (Homo sapiens) (UniProt O00329).
T2 sequence (whole entry): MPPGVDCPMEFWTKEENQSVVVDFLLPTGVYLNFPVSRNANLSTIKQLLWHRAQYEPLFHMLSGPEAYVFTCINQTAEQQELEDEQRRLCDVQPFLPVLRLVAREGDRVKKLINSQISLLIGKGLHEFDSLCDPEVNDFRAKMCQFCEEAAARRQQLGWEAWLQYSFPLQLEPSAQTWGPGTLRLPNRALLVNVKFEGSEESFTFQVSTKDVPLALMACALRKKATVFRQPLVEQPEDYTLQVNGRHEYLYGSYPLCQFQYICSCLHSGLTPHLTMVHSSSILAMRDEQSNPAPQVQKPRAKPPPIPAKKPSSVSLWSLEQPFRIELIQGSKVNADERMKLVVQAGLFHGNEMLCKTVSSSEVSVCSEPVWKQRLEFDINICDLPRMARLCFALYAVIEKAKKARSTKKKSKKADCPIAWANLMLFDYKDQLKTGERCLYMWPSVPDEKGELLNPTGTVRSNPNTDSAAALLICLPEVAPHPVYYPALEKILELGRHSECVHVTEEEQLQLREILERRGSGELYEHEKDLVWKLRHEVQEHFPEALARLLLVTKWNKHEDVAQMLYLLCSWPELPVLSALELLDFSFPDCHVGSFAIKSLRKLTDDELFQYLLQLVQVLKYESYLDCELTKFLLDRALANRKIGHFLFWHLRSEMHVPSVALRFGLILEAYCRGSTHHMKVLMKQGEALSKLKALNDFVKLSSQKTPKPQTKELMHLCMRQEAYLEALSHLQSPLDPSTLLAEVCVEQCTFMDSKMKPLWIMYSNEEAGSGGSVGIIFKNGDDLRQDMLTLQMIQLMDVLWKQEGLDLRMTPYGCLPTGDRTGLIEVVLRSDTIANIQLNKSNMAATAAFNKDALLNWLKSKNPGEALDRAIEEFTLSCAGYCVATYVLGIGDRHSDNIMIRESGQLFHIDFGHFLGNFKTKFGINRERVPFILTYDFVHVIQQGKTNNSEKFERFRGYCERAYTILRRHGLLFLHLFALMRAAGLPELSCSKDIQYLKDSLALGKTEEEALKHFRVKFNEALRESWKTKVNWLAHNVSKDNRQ
The settings on record: at 0.1 µM.

Assay [7] addresses T2, Phosphatidylinositol 4,5-bisphosphate 3-kinase catalytic subunit delta isoform (Homo sapiens). The conditions noted are these: at 1 µM.
For assay [8], the target named is Phosphatidylinositol 4-kinase beta (Homo sapiens) (UniProt Q9UBF8). The settings on record: at 0.1 µM.
Assay [9] shares this target. The conditions noted are these: at 1 µM.
The target of assay [10] is Sphingosine kinase 1 (Homo sapiens) (UniProt Q9NYA1). The conditions noted are these: at 0.1 µM.
The target is the same in assay [11]. The conditions noted are these: at 1 µM.
Assay [12] has as its target T3, Sphingosine kinase 2 (Homo sapiens) (UniProt Q9NRA0).
T3 sequence (whole entry): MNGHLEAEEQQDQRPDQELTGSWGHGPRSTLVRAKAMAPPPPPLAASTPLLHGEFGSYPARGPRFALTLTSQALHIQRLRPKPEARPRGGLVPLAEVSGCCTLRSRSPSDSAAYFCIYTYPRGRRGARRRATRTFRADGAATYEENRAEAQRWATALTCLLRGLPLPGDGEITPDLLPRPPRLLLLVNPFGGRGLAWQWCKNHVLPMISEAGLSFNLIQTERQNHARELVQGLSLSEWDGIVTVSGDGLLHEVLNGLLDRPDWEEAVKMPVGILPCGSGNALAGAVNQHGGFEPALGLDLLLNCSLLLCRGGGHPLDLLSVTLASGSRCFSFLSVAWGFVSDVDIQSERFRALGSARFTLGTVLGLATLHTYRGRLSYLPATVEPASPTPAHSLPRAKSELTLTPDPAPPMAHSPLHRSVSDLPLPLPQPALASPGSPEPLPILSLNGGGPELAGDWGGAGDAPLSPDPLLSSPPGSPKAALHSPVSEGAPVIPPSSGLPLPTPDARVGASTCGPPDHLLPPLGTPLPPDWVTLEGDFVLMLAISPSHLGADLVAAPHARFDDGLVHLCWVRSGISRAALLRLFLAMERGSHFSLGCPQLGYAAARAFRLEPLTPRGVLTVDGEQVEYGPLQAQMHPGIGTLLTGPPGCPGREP
The conditions noted are these: at 0.1 µM.

Assay [13] addresses T3, Sphingosine kinase 2 (Homo sapiens). The settings on record: at 1 µM.
In assay [14] the target is Casein kinase II subunit alpha (Homo sapiens) (UniProt P68400). The conditions noted are these: at 0.1 µM.
Assay [15] has the same target. The settings on record: at 1 µM.
Assay [16] has as its target T4, Inhibitor of nuclear factor kappa-B kinase subunit alpha (Homo sapiens) (UniProt O15111).
T4 sequence (whole entry): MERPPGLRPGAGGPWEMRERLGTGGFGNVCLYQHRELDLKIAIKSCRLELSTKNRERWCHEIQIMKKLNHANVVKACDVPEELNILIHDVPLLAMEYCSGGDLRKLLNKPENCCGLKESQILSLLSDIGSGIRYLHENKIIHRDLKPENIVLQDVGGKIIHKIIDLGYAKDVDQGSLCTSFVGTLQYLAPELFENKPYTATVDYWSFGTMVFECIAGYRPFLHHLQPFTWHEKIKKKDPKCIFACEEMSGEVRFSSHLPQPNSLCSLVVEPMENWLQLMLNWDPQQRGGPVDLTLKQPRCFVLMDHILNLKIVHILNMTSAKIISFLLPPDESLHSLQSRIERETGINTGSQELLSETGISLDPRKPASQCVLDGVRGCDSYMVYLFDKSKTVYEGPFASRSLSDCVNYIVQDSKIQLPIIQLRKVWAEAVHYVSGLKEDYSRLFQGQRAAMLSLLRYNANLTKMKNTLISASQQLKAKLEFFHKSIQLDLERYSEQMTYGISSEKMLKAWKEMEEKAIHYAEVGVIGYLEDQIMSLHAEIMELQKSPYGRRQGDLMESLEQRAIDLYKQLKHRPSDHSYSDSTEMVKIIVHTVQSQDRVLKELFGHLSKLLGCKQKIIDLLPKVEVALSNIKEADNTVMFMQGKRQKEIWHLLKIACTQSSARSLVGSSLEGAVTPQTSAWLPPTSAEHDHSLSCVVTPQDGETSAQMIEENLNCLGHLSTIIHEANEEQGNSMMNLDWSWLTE
The conditions noted are these: at 0.1 µM.

Assay [17] concerns the target T4, Inhibitor of nuclear factor kappa-B kinase subunit alpha (Homo sapiens). The settings on record: at 1 µM.
Assay [18] concerns the target T5, Inhibitor of nuclear factor kappa-B kinase subunit beta (Homo sapiens) (UniProt O14920).
T5 sequence (whole entry): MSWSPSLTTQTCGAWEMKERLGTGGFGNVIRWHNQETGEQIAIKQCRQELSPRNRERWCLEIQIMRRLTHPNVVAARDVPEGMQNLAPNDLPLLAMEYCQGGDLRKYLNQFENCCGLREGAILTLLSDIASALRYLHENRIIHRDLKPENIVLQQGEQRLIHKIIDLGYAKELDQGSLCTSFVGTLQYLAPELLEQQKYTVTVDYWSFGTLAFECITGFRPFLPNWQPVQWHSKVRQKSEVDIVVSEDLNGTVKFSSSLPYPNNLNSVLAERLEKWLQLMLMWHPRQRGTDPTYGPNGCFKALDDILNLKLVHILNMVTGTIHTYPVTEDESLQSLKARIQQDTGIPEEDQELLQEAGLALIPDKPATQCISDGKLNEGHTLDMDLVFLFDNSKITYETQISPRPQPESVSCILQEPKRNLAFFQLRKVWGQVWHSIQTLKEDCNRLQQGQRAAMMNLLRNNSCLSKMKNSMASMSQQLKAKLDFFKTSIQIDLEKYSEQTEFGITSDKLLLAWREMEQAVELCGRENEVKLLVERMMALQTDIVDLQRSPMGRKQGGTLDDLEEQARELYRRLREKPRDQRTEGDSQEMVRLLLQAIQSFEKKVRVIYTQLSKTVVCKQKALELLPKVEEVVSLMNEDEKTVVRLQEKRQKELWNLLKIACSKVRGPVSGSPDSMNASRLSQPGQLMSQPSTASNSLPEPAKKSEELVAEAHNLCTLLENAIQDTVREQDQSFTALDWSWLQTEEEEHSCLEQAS
The settings on record: at 0.1 µM.

Assay [19] has as its target T5, Inhibitor of nuclear factor kappa-B kinase subunit beta (Homo sapiens). The settings on record: at 1 µM.
Assay [20] deals with T6, Inhibitor of nuclear factor kappa-B kinase subunit epsilon (Homo sapiens) (UniProt Q14164).
T6 sequence (whole entry): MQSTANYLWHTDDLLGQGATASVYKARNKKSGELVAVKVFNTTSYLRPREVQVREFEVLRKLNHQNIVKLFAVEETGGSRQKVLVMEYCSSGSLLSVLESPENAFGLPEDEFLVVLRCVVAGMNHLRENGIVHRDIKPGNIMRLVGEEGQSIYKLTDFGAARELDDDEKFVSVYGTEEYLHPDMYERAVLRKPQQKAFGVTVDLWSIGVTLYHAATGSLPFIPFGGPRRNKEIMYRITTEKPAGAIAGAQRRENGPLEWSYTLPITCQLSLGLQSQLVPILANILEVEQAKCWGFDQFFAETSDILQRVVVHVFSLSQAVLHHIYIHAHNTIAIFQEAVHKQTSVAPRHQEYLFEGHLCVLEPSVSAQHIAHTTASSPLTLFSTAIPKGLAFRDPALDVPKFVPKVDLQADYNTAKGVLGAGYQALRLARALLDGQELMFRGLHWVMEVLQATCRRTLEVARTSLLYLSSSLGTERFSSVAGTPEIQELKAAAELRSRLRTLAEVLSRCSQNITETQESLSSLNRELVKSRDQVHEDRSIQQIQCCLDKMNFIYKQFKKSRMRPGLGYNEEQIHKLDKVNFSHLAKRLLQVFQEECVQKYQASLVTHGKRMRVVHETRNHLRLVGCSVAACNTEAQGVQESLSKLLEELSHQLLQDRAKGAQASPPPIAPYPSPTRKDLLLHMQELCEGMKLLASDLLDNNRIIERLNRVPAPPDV
The conditions noted are these: at 0.1 µM.

Structures are written as SMILES.

Sequence of Phosphatidylinositol 4-kinase beta (Homo sapiens) (Q9UBF8 2-816 limits assumed): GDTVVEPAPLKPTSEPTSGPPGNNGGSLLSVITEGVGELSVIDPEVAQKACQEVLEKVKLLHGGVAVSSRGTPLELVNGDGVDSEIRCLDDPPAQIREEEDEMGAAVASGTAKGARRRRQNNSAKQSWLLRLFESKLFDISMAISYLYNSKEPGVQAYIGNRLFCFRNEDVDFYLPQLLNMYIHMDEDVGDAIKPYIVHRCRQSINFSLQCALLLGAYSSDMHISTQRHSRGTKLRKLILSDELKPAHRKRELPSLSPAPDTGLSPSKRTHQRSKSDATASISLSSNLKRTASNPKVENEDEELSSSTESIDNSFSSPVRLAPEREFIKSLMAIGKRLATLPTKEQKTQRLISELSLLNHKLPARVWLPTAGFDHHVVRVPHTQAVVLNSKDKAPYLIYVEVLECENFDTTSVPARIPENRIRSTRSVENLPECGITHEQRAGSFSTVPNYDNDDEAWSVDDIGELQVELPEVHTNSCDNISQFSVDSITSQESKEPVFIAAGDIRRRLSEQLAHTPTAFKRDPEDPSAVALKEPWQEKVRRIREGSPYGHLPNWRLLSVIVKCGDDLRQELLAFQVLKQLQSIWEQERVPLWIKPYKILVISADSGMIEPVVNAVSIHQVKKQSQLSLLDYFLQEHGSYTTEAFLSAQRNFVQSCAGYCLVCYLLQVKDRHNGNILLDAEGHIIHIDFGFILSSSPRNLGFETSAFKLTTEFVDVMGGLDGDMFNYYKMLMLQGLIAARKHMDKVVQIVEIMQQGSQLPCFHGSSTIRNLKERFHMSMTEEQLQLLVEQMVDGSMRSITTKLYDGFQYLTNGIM
Sequence of Sphingosine kinase 1 (Homo sapiens) (Q9NYA1 whole entry): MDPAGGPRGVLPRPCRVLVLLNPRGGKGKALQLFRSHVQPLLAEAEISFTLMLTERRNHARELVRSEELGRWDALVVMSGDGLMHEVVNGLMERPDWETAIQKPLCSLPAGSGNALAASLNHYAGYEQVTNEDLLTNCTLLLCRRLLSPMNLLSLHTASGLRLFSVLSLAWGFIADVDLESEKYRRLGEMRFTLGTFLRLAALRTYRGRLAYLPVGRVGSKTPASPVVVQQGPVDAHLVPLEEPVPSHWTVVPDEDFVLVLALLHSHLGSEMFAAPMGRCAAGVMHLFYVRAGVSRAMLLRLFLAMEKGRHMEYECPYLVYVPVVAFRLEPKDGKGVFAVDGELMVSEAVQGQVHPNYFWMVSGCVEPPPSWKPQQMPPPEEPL
Sequence of Casein kinase II subunit alpha (Homo sapiens) (P68400 whole entry, looked up): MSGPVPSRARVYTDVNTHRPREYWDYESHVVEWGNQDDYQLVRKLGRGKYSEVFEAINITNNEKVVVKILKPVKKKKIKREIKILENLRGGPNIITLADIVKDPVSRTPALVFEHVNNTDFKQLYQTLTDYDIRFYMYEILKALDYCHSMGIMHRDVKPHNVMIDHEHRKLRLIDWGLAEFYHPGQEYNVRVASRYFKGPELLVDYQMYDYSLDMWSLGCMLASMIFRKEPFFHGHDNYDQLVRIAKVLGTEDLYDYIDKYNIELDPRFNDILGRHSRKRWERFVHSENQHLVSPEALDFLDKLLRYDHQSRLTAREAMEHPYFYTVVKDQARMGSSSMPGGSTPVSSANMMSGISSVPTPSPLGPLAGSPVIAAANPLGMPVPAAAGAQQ
Sequence of Phosphatidylinositol 4,5-bisphosphate 3-kinase catalytic subunit alpha isoform (Homo sapiens) (P42336 whole entry, canonical isoform): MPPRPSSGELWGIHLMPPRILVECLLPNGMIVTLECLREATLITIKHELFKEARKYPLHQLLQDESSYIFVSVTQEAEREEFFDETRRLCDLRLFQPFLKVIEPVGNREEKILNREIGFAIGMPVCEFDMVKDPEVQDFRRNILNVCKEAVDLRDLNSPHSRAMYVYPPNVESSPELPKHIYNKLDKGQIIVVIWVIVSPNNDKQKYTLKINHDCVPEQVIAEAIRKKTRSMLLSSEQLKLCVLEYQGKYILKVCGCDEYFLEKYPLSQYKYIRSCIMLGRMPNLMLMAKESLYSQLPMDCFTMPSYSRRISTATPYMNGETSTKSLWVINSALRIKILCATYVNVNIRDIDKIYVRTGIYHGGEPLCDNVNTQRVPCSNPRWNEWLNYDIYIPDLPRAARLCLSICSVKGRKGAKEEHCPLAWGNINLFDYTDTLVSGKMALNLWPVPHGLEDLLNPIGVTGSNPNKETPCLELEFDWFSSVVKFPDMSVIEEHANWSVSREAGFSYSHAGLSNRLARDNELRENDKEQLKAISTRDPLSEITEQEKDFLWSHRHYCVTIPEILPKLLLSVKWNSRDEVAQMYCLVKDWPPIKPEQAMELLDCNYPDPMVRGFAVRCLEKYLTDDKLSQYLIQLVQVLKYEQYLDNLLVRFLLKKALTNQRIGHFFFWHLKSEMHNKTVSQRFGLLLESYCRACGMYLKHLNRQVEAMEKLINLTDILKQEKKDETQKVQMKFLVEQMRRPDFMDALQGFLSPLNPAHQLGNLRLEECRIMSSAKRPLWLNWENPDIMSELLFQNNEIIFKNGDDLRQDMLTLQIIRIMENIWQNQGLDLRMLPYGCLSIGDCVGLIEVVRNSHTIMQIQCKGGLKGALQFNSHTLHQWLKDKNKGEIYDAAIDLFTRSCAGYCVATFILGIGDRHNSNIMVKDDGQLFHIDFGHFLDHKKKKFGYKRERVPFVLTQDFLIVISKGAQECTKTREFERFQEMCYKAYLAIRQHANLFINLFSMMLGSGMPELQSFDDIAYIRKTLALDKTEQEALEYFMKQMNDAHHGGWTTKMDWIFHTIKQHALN
Sequence of SRSF protein kinase 1 (Homo sapiens) (Q96SB4 whole entry): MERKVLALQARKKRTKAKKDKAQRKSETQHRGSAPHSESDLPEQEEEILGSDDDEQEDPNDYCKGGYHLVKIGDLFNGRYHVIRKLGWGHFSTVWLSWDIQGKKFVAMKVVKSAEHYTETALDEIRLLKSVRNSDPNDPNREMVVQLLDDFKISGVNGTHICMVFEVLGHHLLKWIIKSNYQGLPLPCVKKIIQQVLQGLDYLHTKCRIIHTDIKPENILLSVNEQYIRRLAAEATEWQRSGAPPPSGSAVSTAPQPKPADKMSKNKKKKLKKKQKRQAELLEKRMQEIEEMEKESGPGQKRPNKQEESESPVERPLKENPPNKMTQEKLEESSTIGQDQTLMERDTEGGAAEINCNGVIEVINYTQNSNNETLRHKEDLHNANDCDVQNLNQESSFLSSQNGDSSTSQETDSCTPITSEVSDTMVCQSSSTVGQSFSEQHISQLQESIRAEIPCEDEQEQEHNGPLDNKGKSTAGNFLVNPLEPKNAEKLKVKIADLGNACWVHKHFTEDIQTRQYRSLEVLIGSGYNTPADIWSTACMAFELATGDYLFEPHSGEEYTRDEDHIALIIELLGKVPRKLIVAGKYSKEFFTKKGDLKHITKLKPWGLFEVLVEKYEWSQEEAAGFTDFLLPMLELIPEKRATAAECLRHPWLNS

As for `CCCN1CCCC(c2ccc(Nc3nc(Nc4cc(F)ccc4C(N)=O)c4cc[nH]c4n3)c(OC)c2)C1` (stereo not given), the inhibition was 3.39% in assay [1]; -0.71% in assay [2]; 7.5% in [3]; 2.9% in assay [4]; 5.55% in assay [5]; 2.18% in assay [6]. Also, the inhibition is 9.74% in assay [7]; -3.21% in assay [8]; -1.21% in assay [9]; -0.22% in assay [10]; 3.56% in assay [11]; 1.62% in [12]. Besides, the inhibition in assay [13] was -1.24%; in assay [14], 33.5%; in [15], 66.2%; in assay [16], 6.24%; in assay [17] it was 4.21%; in assay [18] it was 8.08%. Besides, the values for the inhibition in assay [19] and in [20] were 4.25% and 4.93%, respectively.

Take `FC(F)(F)c1ccc(-c2nn3ncccc3c2-c2ccnc(Nc3ccc4c(c3)OCCO4)n2)cc1`: the inhibition was 2.26% in assay [1]; 8.18% in [2]; 13% in assay [3]; 0.21% in [4]; -2.14% in assay [5]; 1.63% in [6]. Moreover, the inhibition in [7] was 0.41%; in [8], 1.96%; in [9], -3.87%; in assay [10], 0.8%; in assay [11], 0.29%; in assay [12], 3.37%. Further, the inhibition in assay [13] is 4.75%; in assay [14], 8.02%; in assay [15], 19.8%; in assay [16], 1.17%; in [17] it was 0.75%; in assay [18] it was 0.04%. In addition, the values for the inhibition in [19] and in assay [20] were 2.22% and 1.97%, respectively.

Turning to `C[C@@H](Oc1cc(-n2cnc3ccc(OC[C@@H](O)CO)cc32)sc1C(N)=O)c1ccccc1Cl`, the inhibition in assay [1] was -1.21%; in [2], -0.36%; in [3], -1.3%; in [4], -0.06%; in assay [5], 13.4%; in assay [6] it was 1.99%. Further, the inhibition in assay [7] was 34.9%; in [8] it was 3.09%; in [9], -1.09%; in assay [10], -2.33%; in [11] it was 0.3%; in assay [12], 0%. The inhibition in assay [13] is 0.27%; in [14] it was 1.09%; in assay [15], 10.2%; in assay [16], -0.83%; in assay [17] it was -3.48%; in assay [18], -3.56%. Also, the values for the inhibition in [19] and in assay [20] were -1.92% and -2.16%, respectively.
